Test results: PubChem BioAssay (NCI)
Compounds without any hit were thinned out: in the full panel of roughly 83,000, 20% have a hit.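 Each cell line was grown in a 96-well plate and treated with one concentration of compound for 48 hours. Values below 10 were considered active.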 Calls of active or inactive are those of the source.

tested on: MDA-MB-468 breast; assay: NCI-60 one-dose screen, 48 h (100 = growth as untreated, 0 = no growth, -100 = all killed); details: 10 µM unless noted

Row | SMILES | growth
1 | CC[C@]12CC(C(=O)OC)=C3Nc4ccccc4[C@@]34CCN(C14)[C@@H]1c3cc4c(cc3O[C@@H]1[C@H]2O)NC1=C(C(=O)OC)C[C@@]2(CC)C3N(CC[C@@]143)C[C@H]1O[C@H]12 (stereo not given in full) | -35.7% (active)
2 | Cc1nn(-c2ccccc2)c2nc3c(c(-c4ccc(Cl)cc4)c12)CNC1(CCSCC1)N3 | 93.1% (inactive)
3 | CC(C)=CCC[C@@H](C)[C@H]1CC[C@@]2(C)C3=C(CC[C@]12C)[C@@]1(C)CC[C@H](O)C(C)(C)[C@@H]1CC3 | 102% (inactive)
4 | COC(=O)c1ccc([N+](=O)[O-])c(C)c1 | 102% (inactive)
5 | Cc1ccc(-c2c(Br)c(OC(=O)CO[C@@H]3C[C@H](C)CC[C@H]3C(C)C)c(-c3ccc(C)cc3C)c(Br)c2OC(=O)CO[C@H]2C[C@@H](C)CC[C@@H]2C(C)C)c(C)c1 | 34.5% (inactive)
6 | COc1ccc(OC)c([C@H]2c3[nH]c4ccccc4c3C[C@H]3C(=O)N(CCCCCCC(=O)NO)CC(=O)N23)c1 | 74.9% (inactive)
7 | CC1=CC(c2ccco2)=C2C(N)=NNC2N1 (stereo not given) | 104% (inactive)
8 | Cc1ccc(Cc2cnc(NC(=O)c3cc(Br)cs3)s2)cc1 | 30% (inactive)
9 | COc1ccc(/C=N\NC(=O)c2ccncc2)cc1O | 92.8% (inactive)
10 | Oc1ccccc1N=Cc1c(O)ccc2ccccc12 | 83.2% (inactive)
11 | OCc1cccnc1 | 102% (inactive)
12 | O=S(=O)(Nc1ccc(Br)c(Cl)c1)c1ccc(-c2cnc(C3CC3)o2)cc1 | -23.9% (active)
13 | CNCc1cccc2c1OCCOCCOCCC(C)S(=O)(=O)c1ccc(cc1)-c1cnc(N)c(n1)C(=O)N2 (stereo not given) | 53.1% (inactive)
14 | Fc1ccccc1-c1nc(-c2nc3cc(Cl)c(Cl)cc3[nH]2)c2ccccn12 | 63.1% (inactive)
15 | Cc1[nH]c(C(=O)Nc2ccccc2OCc2cccc(C(=O)NCCN)c2)c(Cl)c1Cl | 10.7% (inactive)
16 | CC(=O)O[C@H]1CC[C@@]2(C)[C@@H](CC[C@@H]3[C@@H]2CC[C@@]2(C)[C@H]3CC[C@]2(O)C(C)=O)C1 | 94.1% (inactive)
17 | CCCCNc1ccc(Nc2ccccc2)cc1 | 11.4% (inactive)
18 | O=C(O)c1cn(C2CC2)c2cc(N3CCN(Cc4cc(Cl)ccc4O)CC3)c(F)cc2c1=O | 81.9% (inactive)
19 | CCN1CCN(c2cc(C)nc(N(CCCNc3ccnc4cc(Cl)ccc34)Cc3ccc4c(c3)OCO4)n2)CC1 | -55.5% (active)
20 | COc1cc(/C=C/C(=O)/C=C/c2ccc(-n3ccnc3C)cc2)ccc1O | 24.4% (inactive)
21 | Cc1cccc(C[C@H](NC(=O)Nc2ccc(Cl)cc2F)C(=O)N[C@@H]2C(=O)N3C[C@H](OC(=O)CCN(C)C)C[C@H]3C(=O)N3CCCC[C@H]3C(=O)N[C@@H](C)C(=O)N3C[C@H](C)C[C@H]3C(=O)O[C@H]2C)c1 | 9.39% (active)
22 | COc1ccc(/C=C(/C)c2ccc3ccc(OC)cc3[o+]2)c(O)c1 | 67.7% (inactive)
23 | NCCCCCNc1noc(Cc2c[nH]c3cc(Br)ccc23)n1 | 4.11% (active)
24 | COc1ccc(-c2nc(-c3nc4ccc(OC)cc4[nH]3)cc3c2[nH]c2ccccc23)cc1 | 59.6% (inactive)
25 | O=C(Nc1ccc2ncsc2c1)c1csc(Nc2ccc3[nH]ncc3c2)n1 | 35.6% (inactive)
